Source: PubChem BioAssay (Tox21)
Where “and” joins values, the source holds several entries; their conditions need not be identical. Equal entries are not always repeated. Results filed as inconclusive are left out. Calls of active or inactive are those of the source. Calls follow the shape of the dose curve; as a rule, active = well fitted curve in the direction sought with a large enough effect in the repeat runs; inconclusive = weak or mixed curves; inactive = no such curve, though single readings can be large; an effect the other way counts as inactive or inconclusive.

Tests used:
[1] = qHTS RealTime-Glo MT Cell Viability Assay in HEK293 cells - 0 hour (AID 1224880); also: top concentration of the series differs between compounds; nearly all actives have a fitted effect of over 45% in size
In short: (§1)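 Luminescence, which tracks viable cell number through reduction of the prosubstrate to a NanoLuc substrate, was read over continuous 37 C culture. Cells (600/well) were premixed with reagent and rested 5 h before 23 nL of compound in DMSO was pinned.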

[2] = A CellTox Green Cytotoxicity Assay to monitor cytotoxicity in HepG2 cells - 32 hour (AID 1224883); also: nearly all actives have a fitted effect of over 50% in size; also: potency is read from the fitted curve at half-maximal effect
In short: (§2)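 Real-time cytotoxicity: fluorescence of a cell-impermeant cyanine dye binding DNA of dead HepG2 cells, measured repeatedly (0–40 h) during compound exposure at 37 C. Cells seeded 600/well with reagent, dosed after 5 h.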

[3] = qHTS RealTime-Glo MT Cell Viability Assay in HepG2 cells - 16 hour (AID 1224885); also: nearly all actives have a fitted effect of over 50% in size; also: potency is read from the fitted curve at half-maximal effect
In short: (§3)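 HepG2 cells (600/well) were dispensed with RealTime-Glo reagents, incubated 5 h at 37 °C, then treated with compounds in DMSO for up to 40 h. Nonlytic NanoLuc luminescence reflecting viable cells was read at each stated time point.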

[4] = qHTS RealTime-Glo MT Cell Viability Assay in HEK293 cells - 8 hour (AID 1224887); also: top concentration of the series differs between compounds; nearly all actives have a fitted effect of over 50% in size
In short: as §1

[5] = A CellTox Green Cytotoxicity Assay to monitor cytotoxicity in HEK293 cells - 32 hour (AID 1224881); also: nearly all actives have a fitted effect of over 40% in size; also: potency is read from the fitted curve at half-maximal effect
In short: (§4)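 Fluorescence from a DNA-binding dye excluded by viable cells was measured repeatedly in the same HEK293 wells (600 cells/well) during continuous compound exposure at 37 C. Each assay gives one read point: 0, 8, 16, 24, 32 or 40 h.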

[6] = A CellTox Green Cytotoxicity Assay to monitor cytotoxicity in HepG2 cells - 0 hour (AID 1224882); also: nearly all actives have a fitted effect of over 35% in size; also: potency is read from the fitted curve at half-maximal effect
In short: as §2

[7] = A CellTox Green Cytotoxicity Assay to monitor cytotoxicity in HEK293 cells - 8 hour (AID 1224884); also: nearly all actives have a fitted effect of over 35% in size; also: potency is read from the fitted curve at half-maximal effect
In short: as §4

[8] = qHTS RealTime-Glo MT Cell Viability Assay in HEK293 cells - 24 hour (AID 1224886); also: nearly all actives have a fitted effect of over 50% in size; also: potency is read from the fitted curve at half-maximal effect
In short: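 HEK293 cells seeded with NanoLuc/prosubstrate reagent, rested 5 h at 37 C, then dosed and kept at 37 C up to 40 h. Nonlytic real-time luminescence from viable cells read at 0, 8, 16, 24, 32 and 40 h.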

[9] = A CellTox Green Cytotoxicity Assay to monitor cytotoxicity in HEK293 cells - 16 hour (AID 1224888); also: nearly all actives have a fitted effect of over 35% in size; also: potency is read from the fitted curve at half-maximal effect
In short: as §4

[10] = qHTS RealTime-Glo MT Cell Viability Assay in HepG2 cells - 0 hour (AID 1224889); also: nearly all actives have a fitted effect of over 50% in size; also: potency is read from the fitted curve at half-maximal effect
In short: as §3

Measured: Potency

CCCCC(CC)COP(=O)(O)O (stereo not drawn)
inactive: [1] | [2] | [3] | [4]

CCCCCCCCCCCCCCN(CCO)CCO
inactive: [6] | [10]
active: [5] 38.9 µM | [2] 19.5 µM | [7] 54.9 µM | [3] 43.6 µM | [8] 21.9 µM | [9] 54.9 µM

O=C(O)CCC(=O)C(=O)O
not listed: [1] | [4]
inactive: all other assays above

Oc1ccc(Cl)c2cccnc12
not listed: [1] | [2] | [6]
inactive: all other assays above

CC(C)C[C@H](NC(=O)[C@H](CCc1ccccc1)NC(=O)CN1CCOCC1)C(=O)N[C@@H](Cc1ccccc1)C(=O)N[C@@H](CC(C)C)C(=O)[C@@]1(C)CO1
active: [5] 0.301 µM | [2] 0.0239 µM | [8] 0.0674 µM
inactive: [7] | [4] | [9] | [10]

O=C1Cc2ccccc2N1c1c(Cl)cccc1Cl
active: [8] 38.9 µM
not listed: [1] | [2] | [4]
inactive: all other assays above

Cc1cc(C)c(N)cc1C
not listed: [1] | [6]
inactive: all other assays above

CC(=O)OCCN(CCOC(C)=O)c1ccc(N=Nc2ccc([N+](=O)[O-])cc2C#N)cc1
inactive: [5] | [6] | [2] | [7] | [3] | [10]

CCOC(=O)[C@H](CCc1ccccc1)N[C@@H](C)C(=O)N(CC(=O)O)C1Cc2ccccc2C1
not listed: [1] | [4] | [6]
inactive: all other assays above

CC(C)(O)c1ccc(CNC(=O)c2cccnc2Oc2ccc3nonc3c2)cc1
not listed: [1] | [4] | [8]
inactive: all other assays above

C[C@@H](CN(C)C)CN1c2ccccc2Sc2ccccc21
active: [5] 13.4 µM | [2] 26.8 µM
inactive: [6] | [7] | [4]

CCOc1cccc(-n2cc(C(=O)N3CCN(c4cc(C(=O)O)c5ccccc5c4)CC3)nc2-c2ccc(C)cc2)c1
not listed: [1] | [4] | [9]
inactive: all other assays above

C[C@@H]1CC(=O)NN=C1c1ccc(NN=C(C#N)C#N)cc1
active: [2] 16.9 µM and 10.7 µM
inactive: [5] | [7] | [8] | [9]

O=C(Nc1cccc2c(=O)cc(-c3nn[nH]n3)oc12)c1ccc(OCCCCc2ccccc2)cc1
inactive: [5] | [7] | [3] | [8] | [4]
active: [6] 26.8 µM

CCCCCCCCN
not listed: [1] | [5]
inactive: all other assays above

C=C(C)[C@@H]1CCC2=CCC[C@@H](C)[C@]2(C)C1
not listed: [1] | [2] | [10]
inactive: all other assays above

CC(C)C=O
not listed: [1] | [7]
inactive: all other assays above

C/C=C(/C(=C/C)c1ccc(O)cc1)c1ccc(O)cc1
inactive: [5] | [6] | [3] | [4] | [9]
active: [2] 16.9 µM

Nc1ccc(N=Nc2ccccc2)c(N)c1
active: [8] 42.7 µM
not listed: [1] | [3] | [4]
inactive: all other assays above

O=C1NC(=O)c2cc([N+](=O)[O-])ccc21
not listed: [1] | [6]
inactive: all other assays above

C=CCc1ccccc1OCC(O)CNC(C)C (stereo not drawn)
not listed: [1] | [6]
inactive: all other assays above

CCOC(=O)c1ccccc1C(=C1C=C(Br)C(=O)C(Br)=C1)c1cc(Br)c(O)c(Br)c1
inactive: [5] | [2] | [3] | [4] | [9]

COc1ccccc1Oc1c(NS(=O)(=O)c2ccc(C(C)(C)C)cc2)nc(-c2ncccn2)nc1OCCO
not listed: [1] | [7]
inactive: all other assays above

CN(C)CCC=C1c2ccccc2C=Cc2ccccc21
active: [2] 23.9 µM
not listed: [1] | [7] | [10]
inactive: all other assays above

CC(C)(C)CC(=O)OCC(=O)[C@@]1(O)CC[C@H]2[C@@H]3CCC4=CC(=O)C=C[C@]4(C)[C@H]3[C@@H](O)C[C@@]21C
inactive: [2] | [7] | [3] | [9]
active: [8] 21.3 µM | [10] 1.34 µM

COc1ncnc(NS(=O)(=O)c2ccc(N)cc2)c1OC
inactive: [5] | [7] | [3] | [8] | [10]

O=C(OC(=O)c1ccccc1)c1ccccc1
not listed: [1] | [7] | [9]
inactive: all other assays above

COC(=O)CCS
not listed: [1] | [4] | [7]
inactive: all other assays above

O=[N+]([O-])c1cc(C2CCCCC2)c(O)c([N+](=O)[O-])c1
active: [8] 13.8 µM | [10] 38.8 µM
inactive: [5] | [6] | [9]

CN1CCCC(CC2c3ccccc3Sc3ccccc32)C1 (stereo not drawn)
inactive: [6] | [7] | [4]
active: [5] 23.9 µM | [2] 21.3 µM | [8] 23.9 µM | [9] 23.9 µM

O=C(O)CCc1nc(-c2ccccc2)c(-c2ccccc2)o1
not listed: [1] | [4]
inactive: all other assays above

OCCN1CCN(CCCN2c3ccccc3Sc3ccc(Cl)cc32)CC1
inactive: [6]
active: [5] 26.8 µM | [2] 16.9 µM | [3] 23.9 µM | [8] 23.9 µM

CC(CC1c2ccccc2CCc2ccccc21)CN(C)C (stereo not drawn)
not listed: [1] | [2] | [10]
inactive: all other assays above

O=C(O)CCCCCCCCCCCBr
not listed: [1] | [6]
inactive: all other assays above

NNC(=O)CP(=O)(c1ccccc1)c1ccccc1
not listed: [1] | [4] | [10]
inactive: all other assays above

CCCCCCC(C)(C)C(=O)O
inactive: [5] | [6] | [2] | [3] | [8] | [9]

CC(=O)[C@H]1[C@H](C#N)C[C@H]2[C@@H]3CC=C4C[C@@H](O)CC[C@]4(C)[C@H]3CC[C@@]21C
inactive: [5] | [6] | [2] | [7] | [3] | [9]

COc1ccccc1N1CCN(CC(O)COc2cccc3ccccc23)CC1 (stereo not drawn)
inactive: [5] | [6] | [7] | [3] | [4]
active: [2] 26.8 µM

CCC1NC(=O)c2cc(S(N)(=O)=O)c(Cl)cc2N1 (stereo not drawn)
not listed: [1] | [6]
inactive: all other assays above

CC1=C(CC=O)C(C)(C)CCC1
not listed: [1] | [4]
inactive: all other assays above

COc1cc(C(=O)NCCCCCC(=O)O)cc(OC)c1OC
not listed: [1] | [4]
inactive: all other assays above
